Where “and” joins values, the source holds several entries; their conditions need not be identical. Equal entries are not always repeated. Results filed as inconclusive are left out. Calls of active or inactive are those of the source. Unless noted, calls come from the whole dose curve; as a rule, active = well fitted curve in the direction sought with a large enough effect; inconclusive = small, poorly fitted or top-dose-only effect, or another doubt; inactive = no such curve, though single readings can be large; an effect the other way counts as inactive or inconclusive.
How the values were obtained:
[1] = Cell Viability - LYMP2-010 (AID 981); note: % is set by controls: 0 for no effect and ±100 for the full control effect; nearly all actives have a fitted effect of over 55% in size
Procedure, shortened: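 Human lymphoblastoid LYMP2-010 cells (2500/well) treated 24 h at 37 C in complete medium; viability read as intracellular ATP by CellTiter-Glo luminescence. AC50 from Hill fits of concentration-response data; tetraoctylammonium bromide positive control.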

[2] = Cell Viability - LYMP2-012 (AID 982);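 note: cellular ATP by luciferase luminescence where a drop means cytotoxicity; cells exposed to compound for one day before reading; 0% = DMSO only and full loss = 92 µM tetraoctylammonium bromide; nearly all actives have a fitted effect of over 55% in size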
[3] = Cell Viability - LYMP2-014 (AID 983);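 note: plate controls were DMSO only for no effect and 92 µM tetraoctylammonium bromide for full effect; nearly all actives have a fitted effect of over 50% in size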
Procedure, shortened: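 LYMP2-014 human lymphoblastoid cells, 2500/well, treated 24 h at 37 C in complete medium; viability by CellTiter-Glo ATP luminescence after 30 min at room temperature. AC50 from Hill fits of qHTS concentration-response; tetraoctylammonium bromide positive control.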

[4] = Cell Viability - LYMP2-016 (AID 984); note: % is set by controls: 0 for no effect and ±100 for the full control effect; nearly all actives have a fitted effect of over 55% in size
Procedure, shortened: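 Concentration-dependent ATP depletion measured in LYMP2-016 lymphoblastoid cells, 24 h, 37 C; luciferase-based luminescent detection; Hill-equation AC50.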

[5] = Cell Viability - LYMP2-018 (AID 985);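 note: compound exposure lasted 24 hr at 37 °C; plate controls were DMSO only for no effect and tetraoctylammonium bromide at 92 µM for full effect; nearly all actives have a fitted effect of over 50% in size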
Procedure, shortened: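 Human lymphoblastoid LYMP2-018 cells, 2500/well, settled 5 hr at 37 C then exposed to compound 24 hr at 37 C; intracellular ATP measured by CellTiter-Glo luminescence. AC50 from Hill-equation concentration-response fits.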

[6] = Cell Viability - LYMP2-020 (AID 986);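 note: plate controls were DMSO only for no effect and tetraoctylammonium bromide at 92 µM for full effect; nearly all actives have a fitted effect of over 55% in size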
Procedure, shortened: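 Human lymphoblastoid LYMP2-020 cells (2500/well) preincubated 5 h at 37 C, then treated 24 h at 37 C. Viability measured as intracellular ATP by CellTiter-Glo luminescence after 30 min at room temperature; AC50 from Hill fits.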

[7] = Cell Viability - LYMP2-022 (AID 987)
Procedure, shortened: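 LYMP2-022 lymphoblastoid cells (2500/well, complete medium) were treated with compounds for 24 hours at 37 C; intracellular ATP was then read by CellTiter-Glo luminescence after 30 min at room temperature. AC50 values were derived from Hill-equation fits.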

[8] = Cell Viability - LYMP2-026 (AID 989); note: % is set by controls: 0 for no effect and ±100 for the full control effect; nearly all actives have a fitted effect of over 50% in size
Procedure, shortened: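 Human lymphoblastoid LYMP2-026 cells, 2500/well, exposed to compound 24 h at 37 C in complete medium. Viability as intracellular ATP by CellTiter-Glo luminescence; AC50 from Hill fits of qHTS concentration-response.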

[9] = Cell Viability - LYMP1-002 - Assay at 40 hr (AID 994);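 note: 0% = DMSO only and full inhibition = 92 µM tetraoctylammonium bromide; nearly all actives have a fitted effect of over 60% in size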
Procedure, shortened: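 LYMP1-002 human lymphoblastoid cells (2500/well, complete medium) were treated with compounds for 40 hr at 37 C. Intracellular ATP was measured by CellTiter-Glo luminescence, and AC50 values came from Hill-equation fits of concentration-response data; tetraoctylammonium bromide was the positive control.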

[10] = qHTS Assay for Lipid Storage Modulators (AID 1519; calls by dose curve; for activity change, negative = inhibition: % is set by controls: 0 for no effect and ±100 for the full control effect); settings: Drosophila S3 cells, BODIPY lipid droplet/cell ratio, laser cytometry, cells loaded with oleic acid
Procedure, shortened: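 Cells seeded at 5,000 per well were treated with compounds over a concentration series and loaded with oleic acid (400 uM, as added). Lipid droplet fluorescence (488 nm excitation, 500-530 nm channel) was read by laser-scanning cytometry and normalized to 20 uM Triacsin C.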

[11] = qHTS Assay for Identification of Small Molecule Inducers of Hypoxia Response (AID 2120; active = well fitted curve in the direction sought with a large enough effect in the signal ratio, with a control signal flat, not every such curve was filed as active; the % refers to the signal ratio; note: 0% is about no effect)
Procedure, shortened: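 HRE-bla ME-180 cells in Opti-MEM with 0.5% dialyzed FBS, pre-plated 4-5 h, then compound titration for 17 h at 37 degrees Celsius. CCF4 loaded 2.5 h at room temperature; 460/530 nm ratio gave %Activity and AC50 for induction.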

[12] = molecular target: Ubiquitin carboxyl-terminal hydrolase 1 (Homo sapiens) (UniProt O94782); assay: Inhibitors of USP1/UAF1: Pilot qHTS (AID 504865); note: potency is the fitted concentration of half-maximal effect; nearly all actives have a fitted effect of over 35% in size
Sequence of Ubiquitin carboxyl-terminal hydrolase 1 (Homo sapiens) (O94782 whole entry, looked up): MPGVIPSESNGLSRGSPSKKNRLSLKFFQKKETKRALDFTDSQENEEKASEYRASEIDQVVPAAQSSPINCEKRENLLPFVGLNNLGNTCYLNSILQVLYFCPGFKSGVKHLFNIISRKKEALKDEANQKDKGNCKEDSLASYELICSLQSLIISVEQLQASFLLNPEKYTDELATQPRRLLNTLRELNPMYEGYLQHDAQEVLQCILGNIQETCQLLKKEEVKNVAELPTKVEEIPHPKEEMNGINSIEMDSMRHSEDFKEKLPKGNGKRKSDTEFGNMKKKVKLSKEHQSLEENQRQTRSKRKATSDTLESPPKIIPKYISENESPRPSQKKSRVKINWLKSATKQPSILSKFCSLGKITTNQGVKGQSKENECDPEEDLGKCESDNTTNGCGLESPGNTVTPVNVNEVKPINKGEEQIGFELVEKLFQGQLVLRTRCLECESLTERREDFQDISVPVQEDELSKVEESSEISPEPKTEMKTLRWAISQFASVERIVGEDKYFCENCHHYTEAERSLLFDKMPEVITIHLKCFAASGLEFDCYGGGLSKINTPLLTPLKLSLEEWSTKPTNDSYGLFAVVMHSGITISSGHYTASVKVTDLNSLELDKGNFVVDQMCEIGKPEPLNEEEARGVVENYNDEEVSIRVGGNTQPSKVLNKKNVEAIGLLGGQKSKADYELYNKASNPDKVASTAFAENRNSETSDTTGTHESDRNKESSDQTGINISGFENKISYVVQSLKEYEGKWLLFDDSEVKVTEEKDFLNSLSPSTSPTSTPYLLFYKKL
Procedure, shortened: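 Enzyme-free wells gave the negative control, while test wells held 1nM USP1/UAF1 preincubated with compound for 15 min at room temperature. Ub-Rho at 150nM final started the reaction, and fluorescence at 480/540 nm was recorded kinetically.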

[13] = molecular target: Estrogen receptor (Homo sapiens) (UniProt P03372); assay: qHTS assay for small molecule agonists of estrogen receptor alpha signaling (AID 588514; calls by dose curve;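 note: 0% = vehicle only and 100% = reference agonist; nearly all actives have a fitted effect of over 70% in size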)
Sequence of Estrogen receptor (Homo sapiens) (P03372 whole entry, looked up): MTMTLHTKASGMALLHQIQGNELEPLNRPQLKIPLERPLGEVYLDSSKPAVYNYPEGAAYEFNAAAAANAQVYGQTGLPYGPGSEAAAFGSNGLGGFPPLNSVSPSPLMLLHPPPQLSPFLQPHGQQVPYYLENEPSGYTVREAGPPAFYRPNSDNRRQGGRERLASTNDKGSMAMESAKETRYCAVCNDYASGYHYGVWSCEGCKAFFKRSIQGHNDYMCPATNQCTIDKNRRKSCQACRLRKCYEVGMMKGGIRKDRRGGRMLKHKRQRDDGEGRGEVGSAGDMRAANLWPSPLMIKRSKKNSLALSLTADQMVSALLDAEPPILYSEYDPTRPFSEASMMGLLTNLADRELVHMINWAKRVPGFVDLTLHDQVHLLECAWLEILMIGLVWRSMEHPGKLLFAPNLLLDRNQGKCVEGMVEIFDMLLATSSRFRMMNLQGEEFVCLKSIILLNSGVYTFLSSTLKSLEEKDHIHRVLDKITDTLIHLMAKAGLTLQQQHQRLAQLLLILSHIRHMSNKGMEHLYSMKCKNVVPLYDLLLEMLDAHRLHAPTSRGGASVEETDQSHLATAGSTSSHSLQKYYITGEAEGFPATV
Procedure, shortened: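 ER-alpha-UAS-bla GripTite HEK293 cells, 5000/well in 2% charcoal/dextran-stripped FBS medium, treated with compound titrations 18 h at 37 C. CCF4 beta-lactamase read by fluorescence after 2 h RT; normalised to 20 nM 17-beta-estradiol (100%) and DMSO (0%), Hill fit for EC50 and efficacy.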

[14] = molecular target: Bile acid receptor (Homo sapiens) (UniProt Q96RI1); assay: qHTS assay for small molecule antagonists of farnesoid X receptor signaling (AID 588526; calls by dose curve; note: potency is the fitted concentration of half-maximal effect)
Sequence of Bile acid receptor (Homo sapiens) (Q96RI1 whole entry, looked up): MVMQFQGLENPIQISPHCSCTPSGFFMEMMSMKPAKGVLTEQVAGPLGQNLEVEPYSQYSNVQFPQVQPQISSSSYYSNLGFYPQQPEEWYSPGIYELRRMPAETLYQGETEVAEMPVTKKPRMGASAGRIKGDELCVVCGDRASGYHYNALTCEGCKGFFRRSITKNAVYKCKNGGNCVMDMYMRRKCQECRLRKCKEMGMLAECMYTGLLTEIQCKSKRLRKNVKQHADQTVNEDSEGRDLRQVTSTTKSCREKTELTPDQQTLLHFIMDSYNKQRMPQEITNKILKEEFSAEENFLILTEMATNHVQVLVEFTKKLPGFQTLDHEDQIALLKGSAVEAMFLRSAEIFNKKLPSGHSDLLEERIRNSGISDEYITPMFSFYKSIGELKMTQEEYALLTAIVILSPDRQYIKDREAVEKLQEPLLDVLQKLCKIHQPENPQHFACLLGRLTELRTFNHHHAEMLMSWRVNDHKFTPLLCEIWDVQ
Procedure, shortened: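 Antagonist mode: titrated compounds tested against chenodeoxycholic acid stimulation (normalized to 50 uM CDCA and DMSO) in GeneBLAzer HEK293T cells for 16 h. Beta-lactamase read by CCF4 fluorescence; IC50 from Hill fits.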

[15] = molecular target: Glucocorticoid receptor (Homo sapiens) (UniProt P04150); assay: qHTS assay for small molecule agonists of glucocorticoid receptor signaling (AID 588532; active = well fitted curve in the direction sought with a large enough effect in the signal ratio, with a control signal flat; the % refers to the signal ratio;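 note: 100% = dexamethasone at 0.1 µM and 0% = DMSO only wells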); settings: HeLa MMTV-bla, beta-lactamase ratio, agonist, 18 h; stronger effect = higher value; percent of dexamethasone control, DMSO zero
Sequence of Glucocorticoid receptor (Homo sapiens) (P04150 whole entry, looked up): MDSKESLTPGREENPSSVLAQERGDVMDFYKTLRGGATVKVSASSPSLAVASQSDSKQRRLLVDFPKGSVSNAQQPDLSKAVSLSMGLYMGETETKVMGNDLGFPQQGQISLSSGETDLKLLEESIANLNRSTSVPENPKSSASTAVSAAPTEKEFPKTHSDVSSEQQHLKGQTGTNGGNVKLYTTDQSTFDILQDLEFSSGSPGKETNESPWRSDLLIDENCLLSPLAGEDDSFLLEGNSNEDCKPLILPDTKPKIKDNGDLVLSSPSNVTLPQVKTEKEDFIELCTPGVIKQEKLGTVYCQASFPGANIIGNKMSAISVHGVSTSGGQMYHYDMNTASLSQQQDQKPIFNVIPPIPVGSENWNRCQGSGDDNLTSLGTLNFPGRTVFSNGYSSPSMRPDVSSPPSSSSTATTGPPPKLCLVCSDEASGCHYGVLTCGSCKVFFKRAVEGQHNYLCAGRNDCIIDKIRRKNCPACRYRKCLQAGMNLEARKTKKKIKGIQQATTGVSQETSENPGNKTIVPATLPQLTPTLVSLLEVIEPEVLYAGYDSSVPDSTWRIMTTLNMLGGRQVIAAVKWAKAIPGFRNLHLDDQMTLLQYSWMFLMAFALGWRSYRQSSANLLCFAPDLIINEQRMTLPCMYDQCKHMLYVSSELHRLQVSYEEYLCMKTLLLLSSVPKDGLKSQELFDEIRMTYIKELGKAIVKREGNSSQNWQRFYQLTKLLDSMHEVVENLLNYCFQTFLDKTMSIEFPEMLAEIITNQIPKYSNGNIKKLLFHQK
Procedure, shortened: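 HeLa GRE-bla reporter cells; 18 h compound exposure at 37 C; 2 h CCF4 loading at room temperature; fluorescence at 460 and 530 nm; EC50 by Hill equation.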

[16] = molecular target: Vitamin D3 receptor (Homo sapiens) (UniProt P11473); assay: qHTS assay for small molecule antagonists of vitamin D receptor signaling (AID 588541; calls by dose curve;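 note: receptor activated by calcitriol during compound treatment; % is set by controls: 0 for no effect and ±100 for the full control effect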)
Sequence of Vitamin D3 receptor (Homo sapiens) (P11473 whole entry, looked up): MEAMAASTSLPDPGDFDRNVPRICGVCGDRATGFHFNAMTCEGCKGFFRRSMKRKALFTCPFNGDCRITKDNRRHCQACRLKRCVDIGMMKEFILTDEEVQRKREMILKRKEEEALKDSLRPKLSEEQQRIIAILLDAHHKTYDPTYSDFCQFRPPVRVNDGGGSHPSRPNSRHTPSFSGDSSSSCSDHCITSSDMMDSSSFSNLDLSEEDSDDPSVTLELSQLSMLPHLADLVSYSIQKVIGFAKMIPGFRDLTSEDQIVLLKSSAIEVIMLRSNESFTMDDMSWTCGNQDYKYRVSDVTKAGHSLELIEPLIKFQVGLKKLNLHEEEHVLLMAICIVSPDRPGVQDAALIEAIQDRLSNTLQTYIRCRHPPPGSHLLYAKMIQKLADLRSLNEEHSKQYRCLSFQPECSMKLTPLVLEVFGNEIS
Procedure, shortened: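 VDR-UAS-bla HEK293T cells in 2% charcoal-stripped FBS were stimulated with 1-alpha,25-dihydroxyvitamin D3 (3 nM final) plus compound for 16 h at 37 C. The beta-lactamase CCF4 readout was normalized to 50 nM agonist and DMSO, and Hill fits gave IC50.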

[17] = molecular target: Vitamin D3 receptor (Homo sapiens) (UniProt P11473); assay: qHTS assay for small molecule agonists of vitamin D receptor signaling (AID 588543; calls by dose curve;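 note: 0% = DMSO basal and 100% = reference agonist control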)
Procedure, shortened: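 Measured: β-lactamase reporter activity (CCF4, 405 nm excitation, 460/530 nm emission) in HEK293T VDR-UAS-bla cells after 16 h compound exposure at 37 °C. Normalization against 50 nM 1α,25-dihydroxyvitamin D3 and DMSO; Hill-fit EC50.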

[18] = qHTS assay for small molecule agonists of retinoid X receptor alpha signaling (AID 588544; calls by dose curve;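 for activation: 0% = DMSO basal wells and 100% = reference agonist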); settings: HEK293T RXRa-UAS-bla, beta-lactamase reporter, 18 h; 530 nm emission
[19] = molecular target: Retinoic acid receptor RXR-alpha (Homo sapiens) (UniProt P19793); assay: as above
Sequence of Retinoic acid receptor RXR-alpha (Homo sapiens) (P19793 whole entry, looked up): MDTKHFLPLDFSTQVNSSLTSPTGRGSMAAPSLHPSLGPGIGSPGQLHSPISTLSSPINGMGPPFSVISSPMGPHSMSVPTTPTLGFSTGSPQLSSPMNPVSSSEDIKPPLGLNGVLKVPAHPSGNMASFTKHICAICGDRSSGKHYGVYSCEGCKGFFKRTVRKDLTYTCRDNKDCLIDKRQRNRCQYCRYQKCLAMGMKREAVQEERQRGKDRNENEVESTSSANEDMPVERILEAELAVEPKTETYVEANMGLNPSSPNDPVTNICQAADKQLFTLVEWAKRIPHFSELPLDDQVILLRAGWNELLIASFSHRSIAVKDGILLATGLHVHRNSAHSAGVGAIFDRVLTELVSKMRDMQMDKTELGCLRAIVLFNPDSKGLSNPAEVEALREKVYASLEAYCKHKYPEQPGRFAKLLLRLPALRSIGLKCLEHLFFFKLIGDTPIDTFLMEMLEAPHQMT

[20] = molecular target: Thyroid hormone receptor beta (Homo sapiens) (UniProt P10828); assay: qHTS assay for small molecule agonists of thyroid hormone receptor beta signaling (AID 588545; calls by dose curve)
Sequence of Thyroid hormone receptor beta (Homo sapiens) (P10828 whole entry, looked up): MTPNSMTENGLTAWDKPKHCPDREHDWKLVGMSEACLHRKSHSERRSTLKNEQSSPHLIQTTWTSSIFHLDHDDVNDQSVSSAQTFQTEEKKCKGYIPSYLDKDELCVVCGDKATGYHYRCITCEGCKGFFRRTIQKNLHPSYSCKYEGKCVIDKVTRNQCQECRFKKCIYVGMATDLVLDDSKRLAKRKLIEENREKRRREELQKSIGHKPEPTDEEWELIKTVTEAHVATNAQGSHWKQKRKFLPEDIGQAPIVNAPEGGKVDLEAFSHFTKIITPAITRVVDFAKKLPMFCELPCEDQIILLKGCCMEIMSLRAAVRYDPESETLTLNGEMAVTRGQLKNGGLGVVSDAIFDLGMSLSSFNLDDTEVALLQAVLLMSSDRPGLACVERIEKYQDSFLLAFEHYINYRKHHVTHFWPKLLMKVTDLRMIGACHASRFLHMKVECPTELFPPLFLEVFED
Procedure, shortened: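 Cells (2500/well) were seeded, incubated 4 hrs at 37 C, dosed with a compound series, incubated 18 hrs, loaded with CCF4 dye for 2 hrs at RT, then read for fluorescence. Data were scaled between DMSO (0%) and 10 nM T3 (100%).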

[21] = qHTS assay for small molecule antagonists of retinoid X receptor alpha signaling (AID 588546); settings: HEK293T RXRa-UAS-bla, beta-lactamase ratio, antagonist mode; measured here: W530 green channel, cytotoxicity proxy;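 note: cells stimulated with 9-cis-retinoic acid as agonist; % is set by controls: 0 for no effect and ±100 for the full control effect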
Procedure, shortened: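 Beta-lactamase reporter inhibition, read as CCF4 fluorescence ratio (ex 405, em 460/530 nm) after 2 h at RT. HEK293T UAS-bla cells, 2500/well, were stimulated with 9-cis-RA at 500 or 100 nM final alongside test compound for 18 h at 37 C.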

Oc1c(Cl)c(Cl)c(Cl)c(Cl)c1Cl
-3.69%: max response ([10]; measured here: cell count channel max response)
-15.3% and -8.92%: max response [21]
19.6%: max response [18]
inactive: Potency [1] | outcome [2] | outcome [3] | outcome [4] | outcome [5] | outcome [6] | outcome [7] | outcome [8] | Potency [9] | activity change, negative = inhibition ([10]; at 57.5 µM (top of the series)) -4.15% | outcome [11] | Potency [13] | activation [15] -3.18% | outcome [16] | Potency [17] | outcome [19] | Potency [20]
active: Potency [12] 79.4 µM | Potency [14] 25.1 µM
-7.5%: max response ([10]; measured here: lipid channel max response)

— PubChem BioAssay (NCATS)
